# Compound activity as filed in PubChem BioAssay.
# BAZ2B inh = qHTS Assay for Inhibitors of BAZ2B. Bromodomain adjacent to zinc finger domain protein 2B (Homo sapiens), Q9UIF8. AlphaScreen BAZ2B-H3K14Ac peptide displacement. Potency, µM (top dose mostly 114 µM), inactives show top-dose activity change, negative = inhibition, most hits filed as inhibitors. 360,000 compounds, 4.4% hits; note: % is set by controls: 0 for no effect and ±100 for the full control effect; nearly all actives have a fitted effect of over 60% in size
#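 AlphaScreen displacement: compounds (up to 110uM) incubated 30 min at room temperature with a preformed 50 nM BAZ2B/50 nM biotinylated H3K14Ac peptide complex in PBS pH 7.4 with Tween-20. Donor and acceptor beads at 10 ug/mL final added, 20 min light-protected before reading.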
# G9a block = qHTS Assay for Inhibitors of Histone Lysine Methyltransferase G9a; Histone-lysine N-methyltransferase EHMT2 (Homo sapiens), Q96KQ7; G9a H3K9 monomethylation, AlphaScreen, 2 h; Potency, µM (series often up to 102 µM), for inactives: at the top dose activity, negative = inhibition, hits mostly inhibitors; 350,000 compounds, 8.8% hits; AID 504332, 2011; note: % is set by controls: 0 for no effect and ±100 for the full control effect; nearly all actives have a fitted effect of over 75% in size
# Target sequence (Q96KQ7 913-1193 limits assumed): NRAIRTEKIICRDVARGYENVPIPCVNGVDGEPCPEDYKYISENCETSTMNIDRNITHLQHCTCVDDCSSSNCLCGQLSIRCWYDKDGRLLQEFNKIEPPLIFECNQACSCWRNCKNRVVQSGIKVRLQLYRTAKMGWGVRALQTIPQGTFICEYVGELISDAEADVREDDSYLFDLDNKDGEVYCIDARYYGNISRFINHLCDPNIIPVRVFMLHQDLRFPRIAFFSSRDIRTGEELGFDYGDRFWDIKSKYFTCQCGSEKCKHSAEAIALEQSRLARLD
#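 Methyltransferase reactions run at room temperature for 2 h (20 nM enzyme, 500 nM biotin-H3K9 peptide, 20 uM SAM) after a 15 min compound preincubation; product detected by AlphaScreen beads and anti-H3K9me1 antibody.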
# JMJD2A Tudor inh = qHTS Assay for Inhibitors of JMJD2A-Tudor Domain | Lysine-specific demethylase 4A (Homo sapiens), O75164 | AlphaScreen JMJD2A-Tudor / H3K4me3 peptide binding | Potency, µM (series often up to 114 µM), inactives show top-dose activity change, negative = inhibition, actives largely listed as inhibitors | 390,000 compounds, 4.4% hits | AID 504339, 2011; note: % is set by controls: 0 for no effect and ±100 for the full control effect; nearly all actives have a fitted effect of over 50% in size
# GLS inh = qHTS for Inhibitors of Glutaminase (GLS); Glutaminase kidney isoform, mitochondrial (Homo sapiens), O94925; GLS enzymatic activity, qHTS titration; Potency, µM (series often up to 45.5 µM), without a hit: at the top dose activity change, negative = inhibition, usual class: inhibitors; 410,000 compounds, 0.21% hits; note: % is set by controls: 0 for no effect and ±100 for the full control effect
#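 Two-point fluorescence kinetic (t0, 30 min RT) for hKGA; glutamate detected via glutamate oxidase–HRP–Amplex Red. Substrate: 1 mM L-glutamine solution; buffer 45 mM KH2PO4, pH 8.2.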
# HP1b chromo inh = HTS for Inhibitors of HP1-beta Chromodomain Interactions with Methylated Histone Tails; Chromobox protein homolog 1 (Homo sapiens), P83916; AlphaScreen HP1-beta / biotin-H3K9me3 peptide binding; Potency, µM (doses to about 114 µM), for inactives: top-dose activity change, negative = inhibition, actives largely listed as inhibitors; 390,000 compounds, 0.56% hits; AID 540317, 2011; note: nearly all actives have a fitted effect of over 70% in size
# Target sequence (P83916 whole entry, looked up): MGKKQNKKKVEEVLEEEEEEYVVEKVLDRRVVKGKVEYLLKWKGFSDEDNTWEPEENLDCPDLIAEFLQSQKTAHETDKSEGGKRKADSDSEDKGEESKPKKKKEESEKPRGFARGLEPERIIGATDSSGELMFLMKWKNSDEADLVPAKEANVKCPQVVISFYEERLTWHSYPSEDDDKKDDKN
#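 HP1-beta protein (50 nM final) preincubated 30 min at room temperature with biotinylated H3(1-18)K9me3 peptide (50 nM) in PBS pH 7.4, 0.01% Tween-20, then compound added for 30 min. AlphaScreen streptavidin donor/nickel chelate acceptor beads (10 ug/mL final), 30 min dark, luminescence read.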
# The depositor's hits bear a star; ? = inconclusive; . = no result shown; [ ] = another dose, or the depositor's remark. A selection: hits, their analogues and other compounds. The true share with any hit is near 10%. Calls come from the whole dose curve; as a rule, active = well fitted curve in the direction sought with a large enough effect; inconclusive = small, poorly fitted or top-dose-only effect, or another doubt; inactive = no such curve, though single readings can be large; an effect the other way counts as inactive or inconclusive. Potency is the fitted concentration of half-maximal effect.
SMILES,BAZ2B inh,G9a block,JMJD2A Tudor inh,GLS inh,HP1b chromo inh
COc1cc(CNC(=O)Nc2cccn3nc(COCCO)nc23)cc(OC)c1OC,.,.,.,5.1%,.
CCOc1ccc(/C=C/C(=O)c2cc(Br)ccc(=O)c2O)cc1,44.7µM*,7.94µM*,50.1µM*,4.1%,-54.6%
CC(=O)N1CC=CC1(C)C(=O)NCc1cc(F)cc(C(F)(F)F)c1 (centres undefined),-5.0%,39.8µM*,0.0%,0.0%,55.8%
CCC(=O)NC(=S)NNC(=O)c1ccc(O)cc1,-0.4%,.,20µM*,32.0%,56.7%
O=C(CN1CCN(S(=O)(=O)c2ccc(F)c(Cl)c2)CC1)N1CCNC1=O,-6.2%,-0.3%[59 µM],39.8µM*,-3.0%,20.8%
COc1ccc(Cl)cc1NC(=S)N1CCN(c2ccccn2)CC1,3.6%,?,-10.2%,20.5%,15.0%
COc1ccc(N=Cc2[nH]c3ccccc3c2O)cc1,-23.1%,6.31µM*,-35.1%,10.5%,-8.3%
Clc1ccc(OCc2nn3c(C4CCCCC4)nnc3s2)cc1,-0.7%,8.91µM*,-25.4%,2.2%,-20.5%
O=C(CN1CCN(c2ccc(O)cc2)CC1)Nc1ccc(SC(F)F)cc1,?,2.24µM*,?,27.7%,-34.3%
COc1ccc(C(C(=O)NCC2CCCO2)N(C(=O)CNC(=O)c2cccs2)c2ccccc2)cc1OC (centres undefined),-6.1%,-4.3%,-10.6%,0.6%,-14.1%
Cc1c(N2C(=O)/C(=C3/C(=O)N(C)c4ccccc43)SC2=S)c(=O)n(-c2ccccc2)n1C,3.5%,?,-4.5%,1.9%,25.0%
CC(CNC(=O)c1cncc(O)c1)NC(=O)c1cncc(O)c1 (centres undefined),?,44.7µM*,50.1µM*,-5.8%,9.0%
CC1=NN(c2ccccc2)C(=O)C1N=Nc1cccc(O)c1 (centres undefined),?,70.8µM*,?,2.4%,-15.9%
CCCn1c(=O)[nH]c(=O)c2c1nc(-c1cccs1)n2CCOC,-10.3%,-6.5%,-14.0%,-0.4%,9.0%
CCOC(=O)Cc1cc(=O)n2[nH]c(C)cc2n1,?,-23.9%[59 µM],15.8µM*,13.8%,11.2%
CCOC(=O)c1c(Nc2cc(C)cc(C)c2)nnc(-c2ccccc2)c1-c1ccccc1,-38.2%,3.55µM*,?,-1.9%,-5.3%
COc1ccc(CNc2ccc(N3CCN(C(C)=O)CC3)cc2)cc1OC,.,.,-17.4%,-4.3%,29.8%
O=C(N1CCOCC1)N1CCN(S(=O)(=O)c2ccc(Cl)cc2)C1,-0.3%,17.9%[59 µM],4.9%,-14.2%,18.4%
CC1CCN(S(=O)(=O)c2ccc3nc(NCc4ccc(N(C)C)cc4)ccc3c2)CC1,35.5µM*,10µM*,14.1µM*,3.8%,?
COc1ccccc1-n1c(SCC(=O)N(C)C2CCS(=O)(=O)C2)nc2ccccc2c1=O (centres undefined),17.2%,14.5%[59 µM],-7.5%,8.1%,26.6%
COc1ccc(/C=N/Nc2nnc(Cc3ccccc3)c(=O)[nH]2)cc1OC,-5.2%,19.1%,5.7%,-4.7%,21.4%
NC(=O)[C@@H]1CCNc2c(I)cc([N+](=O)[O-])cc2C(=O)N[C@@H](CO)C(=O)N[C@@H](Cc2ccc(O)cc2)C(=O)N1,79.4µM*,10µM*,.,.,.
CN(C)CCN(C(=O)CCc1ccccc1)c1nc2c(F)cc(F)cc2s1,.,50.1µM*,-27.4%,-0.1%,16.0%
CO/N=C/c1ccc(Oc2ccc(C)cc2)c([N+](=O)[O-])c1,2.1%,9.1%,12.6µM*,?,-0.4%
COc1ccc(C(=O)N/N=C/c2ccc(N3CCOCC3)s2)cc1OC,-2.3%,43.8%[12.7 µM],-19.9%,30.5%,26.5%
SMILES,BAZ2B inh,G9a block,JMJD2A Tudor inh,GLS inh,HP1b chromo inh
O=CN(c1ccccc1)c1ccc2ccccc2c1,-16.3%,70.9%,31.3%,-11.8%,42.5%
O=c1c(O)c(-c2ccccc2)oc2cc(O)cc(O)c12,.,.,-29.9%,65.1%,34.2%
COc1cc2cc(CN(CCO)C(=O)c3cccs3)c(=O)[nH]c2cc1OC,8.1%,8.8%[12.7 µM],-16.7%,3.5%,17.5%
O=[N+]([O-])c1ccc(Cl)cc1NCC1CCCO1 (centres undefined),-33.8%,?,-32.4%,-0.6%,-8.6%
CCOC(=O)c1cnc2ccc(OC)cc2c1Nc1ccc(N2CCN(C)CC2)cc1,35.5µM*,35.5µM*,31.6µM*,12.6µM*,-32.1%[57 µM]
COc1ccc(CC(=O)N(C)CC(=O)Nc2ccccc2SC)cc1,2.1%,-3.9%[59 µM],28.2µM*,?,-5.5%
COC(=O)c1sc(SC)c(S(=O)(=O)C(C)C)c1N,-11.2%,.,-18.2%,0.2%,51.5%
Nc1ccccc1Sc1c[nH]c2ccccc12,?,44.7µM*,?,-13.8%,-15.8%
Cc1cc(NC(=O)c2cc(-c3ccccn3)nc3ccc(Br)cc23)no1,70.8µM*,.,-12.2%,6.8%,33.5%
COc1ccccc1NS(=O)(=O)c1cc(NC(=O)CN2C(=O)NC3(CCCCC3)C2=O)ccc1C,.,.,-14.1%,16.3%,32.4%
NC(=S)c1ccc[n+]([C@@H]2O[C@@H](COP(=O)([O-])OP(=O)(O)OC[C@H]3O[C@@H](n4cnc5c(N)ncnc54)[C@H](OP(=O)(O)O)[C@H]3O)C(O)C2O)c1 (some centres undefined),.,17.8µM*,.,.,.
Cc1ccc(C(=O)N/N=C/c2cccc(OC(=O)/C=C/c3ccco3)c2)cn1,50.1µM*,44.7µM*,-3.8%[11.4 µM],12.6%,?
COc1ccc2c(c1)CC(NC(=O)Nc1cc(Cl)ccc1OC)CO2 (centres undefined),-1.3%,-13.5%[59 µM],-8.4%,-3.4%,22.5%[57 µM]
CCn1c(Cn2nnc(-c3ccccc3)n2)nnc1SCC(=O)Nc1ccc(C(C)=O)cc1,-4.3%,18.1%[12.7 µM],-16.3%,7.2%,6.0%
Cc1cccc(C(=O)OCC(=O)Nc2ccc(N3CCCCC3)cc2)c1O,-32.9%,?,-6.9%,41.1%,25.5%
CC(=O)C1=C(O)C(=O)N(Cc2ccccc2)C1c1ccc(Cl)cc1 (centres undefined),-7.7%,-25.3%,-16.7%,13.2%,38.6%
COCCNCCCOc1ccc(C)cc1Br,56.2µM*,.,20µM*,-1.6%,-17.7%
O=[N+]([O-])c1ccc(C23CC4CC(CC(O)(C4)C2)C3)cc1,-21.4%,-2.6%[59 µM],.,.,.
CCCC(C)c1nnc(NC(=O)C2CC(=O)N(CCc3ccc(F)cc3)C2)s1 (centres undefined),-18.3%,7.94µM*,?,?,?
CCOC(=O)c1ccc(NC(=O)COc2coc(CN3CCc4ccccc43)cc2=O)cc1,?,-36.6%,?,0.2%,8.4%
COC(=O)C1=C(N)Oc2cc(N(C)C)ccc2C1c1ccccc1OC (centres undefined),39.8µM*,31.6µM*,50.1µM*,11.1%,?
